Data: PubChem BioAssay AID488977 (Johns Hopkins Ion Channel Center, 2010)
About 1,500 (0.48%) of roughly 310,000 compounds were called active.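 The calls were made as follows: active = initial fluorescence not abnormally high and integrated response B-score, plate-corrected, over 3 SD above library mean; inactive = the rest.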 What follows is part of a selection rich in actives, with near analogues and random picks from the rest.

Biological target: High affinity choline transporter 1 (Homo sapiens) (UniProt Q9GZV3)
Sequence (Q9GZV3 whole entry, looked up): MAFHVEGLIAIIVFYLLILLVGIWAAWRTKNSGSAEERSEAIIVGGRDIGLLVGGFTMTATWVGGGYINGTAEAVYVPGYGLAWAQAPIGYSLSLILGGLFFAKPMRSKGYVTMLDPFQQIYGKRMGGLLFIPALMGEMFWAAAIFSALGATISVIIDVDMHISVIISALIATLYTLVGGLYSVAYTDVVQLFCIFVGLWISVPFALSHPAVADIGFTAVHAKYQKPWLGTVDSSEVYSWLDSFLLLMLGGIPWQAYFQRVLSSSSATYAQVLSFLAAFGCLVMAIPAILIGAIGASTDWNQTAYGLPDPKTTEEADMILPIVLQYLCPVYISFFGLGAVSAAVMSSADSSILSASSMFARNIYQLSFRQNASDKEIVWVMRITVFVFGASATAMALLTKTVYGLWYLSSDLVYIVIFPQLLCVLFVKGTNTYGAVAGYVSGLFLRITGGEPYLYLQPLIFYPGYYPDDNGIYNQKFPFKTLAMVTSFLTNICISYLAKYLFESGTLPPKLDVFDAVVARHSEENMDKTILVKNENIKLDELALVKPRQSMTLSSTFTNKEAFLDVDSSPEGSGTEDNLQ
Experiment: CHT positive allosteric modulators, primary screen, cell-based, membrane potential dye, choline EC20 (AID 488977)
Details: CHT-expressing cells, at 10 µM, LV-AA mutant CHT in HEK293 cells; stronger effect = higher value

Structure (SMILES)	B-score
COc1ccc(C(=NN)c2ccc(OC)cc2)cc1	inactive
CCCn1c(C)cc(-c2csc(NC(=O)CCc3nc4ccccc4c(=O)[nH]3)n2)c1C	inactive
C#CCOCCOCCOCCNc1nc(N2CCN(C(=O)CCCCCCCCCCNC(=O)Cn3cc(CCCCCN)nn3)CC2)nc(N2CCN(C(=O)CCCCCCCCCCNC(=O)[C@H](CO)n3cc(CCCSC)nn3)CC2)n1	inactive
CCCCOC(=O)Cn1c(=N)n(CCN(CC)CC)c2ccccc21	inactive
O=C(Nc1ccc(C(=O)N2CCOCC2)cc1)Nc1cccc(C(F)(F)F)c1	inactive
Cn1c(=NC(=O)c2ccco2)sc2cccc(F)c21	inactive
CCN1C(=O)[C@@H]2[C@@H](c3ccc(-c4ccc(OC)cc4)c(OC)c3)N3CCC[C@@]3(C(=O)OC)[C@@H]2C1=O	inactive
COc1ccc2oc(C(=O)OCC(=O)N(CC(C)C)c3c(N)n(Cc4ccccc4)c(=O)[nH]c3=O)c(C)c2c1	inactive
Cc1ccc(NC(=O)c2cnc(SCC(=O)NCC3CCCO3)n(C)c2=O)cc1 (centres undefined)	inactive
Cc1ccc2nc(NC(=O)CSc3nc(=O)n(CCCN(C)C)c4c3CCC4)sc2c1	inactive
CCCCCCCCn1c2c(c(=N)c3c1CCC3)CCCC2	12.2 (active)
CCn1cc(C(=O)NCCO)c(=O)c2cc(F)c(N3CCN(C)CC3)cc21	inactive
Cn1cccc1C(=O)NNC(=O)COc1ccc(Br)cc1	inactive
Cc1cc(Nc2ccc(Br)cc2)nc2ccccc12	inactive
CN1C(C(=O)NCc2ccco2)CC2Cn3c(nc4ccccc43)C21 (centres undefined)	inactive
CN1CCN(c2nc3c(c(=O)[nH]c(=O)n3C)n2Cc2cccc3ccccc23)CC1	inactive
Cn1c(=NC(=O)c2cnccn2)sc2ccccc21	7.8 (active)
CCN1C(=NCCc2cccnc2)N[C@@H](c2ccccc2)[C@H](C(=O)OC)[C@H]1C	6.5 (active)
COc1cc2c(cc1OC)C(C(C)C)=NC(C)(C)C2	inactive
CN(C)/C=C/C(=O)c1cnc2sccn2c1=O	6.34 (active)
O=C(CCC1CCCCC1)Nc1cc(C(F)(F)F)ccc1N1CCOCC1	inactive
COC(=O)[C@]1(C)N[C@H](c2ccc(-c3ccc(Cl)c(Cl)c3)cc2)[C@@H]2C(=O)N(C)C(=O)[C@@H]21	inactive

Structure (SMILES)	B-score
COc1ccc(NC(=O)CN(C)C(=O)CC2CCCCC2)cc1	inactive
CC1(C)CC[C@]2(C(=O)O)CC[C@]3(C)C(=CCC4[C@@]5(C)CC[C@H](O)C(C)(C)C5[C@H](O)C[C@]43C)[C@@H]2C1 (some centres undefined)	inactive
O=C(NCC(c1ccco1)N1CCc2ccccc2C1)c1ccccc1Cl (centres undefined)	inactive
C=CCNc1nnc(SCC(=O)N2CCCCC2)c2ccccc12	inactive
CCn1cc(S(=O)(=O)c2cccc(C)c2)c(=O)c2cc(F)c(N3CCN(C)CC3)cc21	8.24 (active)
COc1ccccc1C1C2=C(COC2=O)Nc2cc3c(cc21)OCO3 (centres undefined)	inactive
CCN1/C(=C/C(=S)Nc2ccccc2)Sc2ccccc21	inactive
O=C1CCCCC1Sc1ccc(Cl)cc1[N+](=O)[O-] (centres undefined)	inactive
Cn1c(=O)n(C)c2cc(C(=O)Nc3ccc4c(c3)OCO4)ccc21	6.95 (active)
O=C(Nc1ccc2c(c1)OCO2)c1ccc(N2C(=O)c3ccccc3C2=O)cc1	inactive
COc1nc(N=C(N)N)nc2c(C)cccc12	8.19 (active)
CCOCCCNc1nc(-c2ccccc2)nc2ccccc12	inactive
O=C(c1cc(Cl)cc(Cl)c1)N1CCC(=O)N(C(COCc2ccccc2)Cc2ccccc2)CC1 (centres undefined)	inactive
CC(C)(C)Nc1nc(-c2ccccn2)nc2ccccc12	6.37 (active)
CCN1C(=O)[C@H]2[C@@H](c3ccc(-c4ccc(F)cc4)cc3)N[C@@](Cc3ccccc3)(C(=O)OC)[C@H]2C1=O	inactive
Cc1ccc(CNC(=O)c2cc(-c3ccccc3C)n(CC3CC(c4cccc([N+](=O)[O-])c4)=NO3)n2)cc1 (centres undefined)	inactive
COc1cc(C(=O)NCC(=O)NCCSc2ccc(Br)cc2)cc(OC)c1OC	inactive
O=C1N[C@@H](Cc2ccccc2)C(=O)N2[C@H]1C[C@]1(Br)c3ccccc3N(S(=O)(=O)c3ccccc3)[C@H]21	inactive
CCCCCCCNC(=O)C1(CC2CC(c3cccc(Br)c3)=NO2)CCN(C(=O)c2cc(OCC)c(OCC)c(OCC)c2)CC1 (centres undefined)	inactive
COc1cc2c(cc1O)C(SC)=NC(C)(C)C2	inactive
CCC1Nc2ncnc(N3CCN(c4ccccc4)CC3)c2N(Cc2ccc(Cl)cc2)C1=O (centres undefined)	inactive
O=C(Nc1ccc2nc3n(c(=O)c2c1)CCCC3)c1ccc(Cl)nc1	inactive

Structure (SMILES)	B-score
CC(=O)N1CC[n+]2c(-c3ccc([N+](=O)[O-])cc3)csc21	7.27 (active)
CCCCCC(=O)N1CCN(S(=O)(=O)c2ccc3c(c2)OCCCO3)CC1	inactive
Cc1cccn2c(=O)c3cc(C#N)c(=O)n(CCCN4CCOCC4)c3nc12	7.22 (active)
CCc1ccc(Nc2n[n+](-c3ccccc3)c(-c3cccc(Cl)c3Cl)s2)cc1	inactive
O=C(Nc1ccc(Cl)cn1)c1cnn2cccnc12	inactive
C=CCOc1cccc(C2C(C(=O)c3ccc(C)o3)=C(O)C(=O)N2c2nnc(C)s2)c1 (centres undefined)	inactive
O=[N+]([O-])c1ccc(N2CCN(S(=O)(=O)c3ccc4ccccc4c3)CC2)cc1NCc1ccco1	inactive
Nc1nonc1-n1nnc(C(=O)N/N=C/c2ccccc2O)c1CN1CCCC1	inactive
COc1cnn(-c2ccc([N+](=O)[O-])cc2)c(=O)c1Cl	inactive
Brc1cnc2ccccc2c1N1CCCCC1	inactive
O=C(Nc1ccccc1N1CCCCC1)c1cccc(F)c1	inactive
CCN1/C(=C/c2ccc3ccc(C)cc3[n+]2CC)Sc2ccccc21	7.76 (active)
CCCCn1c(N)c(N(CC(C)C)C(=O)c2ccc(-n3c(C)ccc3C)cc2)c(=O)[nH]c1=O	inactive
O=C(COC(=O)Cc1c[nH]c2ccccc12)NCCc1ccccc1	inactive
COc1cc(/C=N/NC(=O)c2cc(-c3ccccc3C)nc3ccccc23)cc(OC)c1O	inactive
Cc1ccc(C(=O)c2ccc(N3CCN(C)CC3)c([N+](=O)[O-])c2)cc1	6.4 (active)
CCN(CC(=O)Nc1c(F)cccc1F)C(=O)c1ccc(-c2ccccc2)cc1	inactive
O=[N+]([O-])c1ncc(Br)cc1Nc1ccccc1	inactive
CCOc1cc(C(=O)Nc2ccc(S(=O)(=O)Nc3cnc4ccccc4n3)cc2)cc(OCC)c1OCC	inactive
O=C(NCc1ccccn1)c1cnc2sccn2c1=O	inactive
